The values below come from PubChem BioAssay (Tox21).

Molecules are shown by their SMILES. Inconclusive results are not listed. Calls of active or inactive are those of the source. The call rests on the fitted dose curve; in most records, active means well fitted activation curve with a large enough effect in the repeat runs; inconclusive means weak or mixed curves; inactive means no such curve, though single readings can be large or run the other way.
On the % scale 0 is the no-effect control and ±100 the full control effect; potency means the concentration at half of the fitted maximal effect.

The target in this assay is Nuclear receptor subfamily 1 group I member 2 (Homo sapiens) (UniProt O75469). Put plainly: Human pregnane X receptor (PXR) small molecule agonists, qHTS assay (AID 1346982). Further: nearly all actives have a fitted effect of over 35% in size. The following applies: PXR-Luc HepG2, CYP3A4 luciferase reporter, 24 h; series mostly up to 92.4 µM; activation: at the top concentration. The gist of the method: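 Agonist mode qHTS: PXR-Luc HepG2 cells plated 5 hr before DMSO-dissolved compounds were pinned in, cultured 24 hr at 37 C, 5% CO2; ONE-Glo luminescence readout.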
Chain of Nuclear receptor subfamily 1 group I member 2 (Homo sapiens) (O75469 whole entry, looked up): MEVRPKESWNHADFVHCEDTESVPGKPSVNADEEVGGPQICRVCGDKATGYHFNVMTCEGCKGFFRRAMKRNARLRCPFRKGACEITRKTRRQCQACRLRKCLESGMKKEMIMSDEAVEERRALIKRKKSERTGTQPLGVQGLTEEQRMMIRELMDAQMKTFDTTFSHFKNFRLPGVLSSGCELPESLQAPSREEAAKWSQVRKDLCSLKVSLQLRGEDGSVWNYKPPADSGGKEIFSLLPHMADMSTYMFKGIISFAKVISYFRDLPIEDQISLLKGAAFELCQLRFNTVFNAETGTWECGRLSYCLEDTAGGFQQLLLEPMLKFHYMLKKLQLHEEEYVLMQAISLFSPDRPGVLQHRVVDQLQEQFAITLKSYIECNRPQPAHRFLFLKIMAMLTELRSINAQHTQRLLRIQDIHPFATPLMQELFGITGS
With `C[C@@H]1C[C@H]2[C@@H]3CCC4=CC(=O)C=C[C@]4(C)[C@@]3(F)[C@@H](O)C[C@]2(C)[C@@]1(O)C(=O)COP(=O)(O)O`, the “activation” value was 24.4% (inactive). Still for that read-out and setting: next, `CCOC(=O)c1c(N)sc2c1CCN(Cc1ccccc1)C2`: 13.2% [at 42.5 µM] (inactive); `CC[C@@H](CO)NCCN[C@@H](CC)CO`: -14.5% [at 42.5 µM] (inactive). In the case of `CCOC(=O)c1ccc(NC(=O)CN2CCCCC2)cc1`, the Potency was 23.7 µM (active). `CC(=O)OCC(C)C`: the “activation” value is 18.2% (inactive). For `Cc1cn([C@H]2C[C@H](F)[C@@H](CO)O2)c(=O)[nH]c1=O`, the “activation” value was -1.03% [at 42.5 µM] (inactive). Regarding `O=S(=O)(O)CO`, the “activation” value was 13.4% (inactive). For `COC(=O)Nc1nc2ccc(C(=O)C3CC3)cc2[nH]1`, the Potency was 8.41 µM (active). As for `CCCCCCCCCCCSCC(=O)O`, the “activation” value is -5.62% (inactive). As to `CC(C)C(O)C(C)(C)CO` (configuration not stated), the “activation” value was 9.77% (inactive).

As to `Nc1nc(-c2ccc([N+](=O)[O-])cc2)cs1`, the Potency was 9.79 µM (active). In the case of `CC(CCc1ccc(O)cc1)NCCc1ccc(O)c(O)c1` (configuration not stated), the “activation” value is 4.13% [at 42.5 µM] (inactive). For `COc1cc(NC(C)CCCN)c2ncccc2c1` (configuration not stated), the “activation” value is 4.21% [at 42.5 µM] (inactive). With `CC(C)OC(=O)c1ccccc1C(=O)OC(C)C`, the “activation” value was 11.8% (inactive). The same measure, in the same setting: the figure for `Cc1ccccc1S(N)(=O)=O` is 11.6% (inactive).

As to `COc1cc(S(=O)(=O)Nc2ccccc2)c(OC)cc1N`, the Potency was 27.3 µM (active).

With `COC1CCC=CO1` (configuration not stated), the “activation” value is -0.612% (inactive).

Consider `O=C1NC(=O)c2cccc3cccc1c23`, for which the Potency is 12.2 µM (active). For `c1ccc2sc(SSc3nc4ccccc4s3)nc2c1`, the activation was 0% [at 19 µM] (inactive). Take `NC(=O)c1ccccc1[N+](=O)[O-]`: the “activation” value is -0.113% (inactive).

Turning to `COc1cc(NCc2ccc3nc(N)nc(N)c3c2C)cc(OC)c1OC`, the “activation” value was -6.27% [at 42.5 µM] (inactive).

In the case of `O=C1OC(=O)c2c(Br)c(Br)c(Br)c(Br)c21`, the “activation” value was -2.59% (inactive).
